57 compounds from publication PMC4336329 (PLoS ONE, 2015) can be followed below.

Structures are written as SMILES. Among all 310,000 compounds or so, about 14,000 (4.5%) showed an effect of 50% or more. The effect is printed as a negative number. The sample as a whole holds a higher share of strong results than the screen did.
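Further: peak tail current of the secondary pulse compared with the same well before compound.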

human ether-à-go-go-related gene (hERG) potassium channel, sequence (Q12809 whole entry, looked up): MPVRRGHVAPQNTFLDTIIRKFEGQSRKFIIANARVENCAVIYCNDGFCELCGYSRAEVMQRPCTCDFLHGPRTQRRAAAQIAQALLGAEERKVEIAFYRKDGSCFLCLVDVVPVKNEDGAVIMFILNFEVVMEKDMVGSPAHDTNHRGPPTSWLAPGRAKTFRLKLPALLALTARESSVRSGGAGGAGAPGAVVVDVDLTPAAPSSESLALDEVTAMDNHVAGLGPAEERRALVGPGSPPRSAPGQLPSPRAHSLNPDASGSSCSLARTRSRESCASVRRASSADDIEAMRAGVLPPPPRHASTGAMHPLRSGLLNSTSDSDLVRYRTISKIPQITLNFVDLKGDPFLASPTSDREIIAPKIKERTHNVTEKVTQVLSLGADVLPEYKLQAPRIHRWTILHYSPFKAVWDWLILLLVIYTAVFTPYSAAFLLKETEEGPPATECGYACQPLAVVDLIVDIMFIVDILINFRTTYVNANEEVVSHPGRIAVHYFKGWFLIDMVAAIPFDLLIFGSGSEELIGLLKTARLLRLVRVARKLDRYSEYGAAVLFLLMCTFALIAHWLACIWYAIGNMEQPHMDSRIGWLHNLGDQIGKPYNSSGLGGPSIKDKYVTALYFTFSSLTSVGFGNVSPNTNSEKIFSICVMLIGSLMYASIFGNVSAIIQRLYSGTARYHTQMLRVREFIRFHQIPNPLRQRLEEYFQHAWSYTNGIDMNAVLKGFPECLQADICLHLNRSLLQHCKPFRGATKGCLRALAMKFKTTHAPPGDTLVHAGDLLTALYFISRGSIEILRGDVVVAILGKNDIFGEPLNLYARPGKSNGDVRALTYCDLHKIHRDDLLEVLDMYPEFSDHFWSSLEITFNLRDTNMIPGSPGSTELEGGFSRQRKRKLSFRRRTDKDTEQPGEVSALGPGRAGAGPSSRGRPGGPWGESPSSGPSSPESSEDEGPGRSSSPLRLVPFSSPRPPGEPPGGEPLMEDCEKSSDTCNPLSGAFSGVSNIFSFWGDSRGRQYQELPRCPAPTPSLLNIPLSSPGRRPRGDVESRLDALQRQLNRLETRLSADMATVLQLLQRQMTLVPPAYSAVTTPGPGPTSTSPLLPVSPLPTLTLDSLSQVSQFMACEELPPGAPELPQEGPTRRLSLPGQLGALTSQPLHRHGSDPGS

The experiment concerns the target human ether-à-go-go-related gene (hERG) potassium channel (human, UniProt Q12809). The experiment can be described thus: primary screen, population patch clamp on CHO cells stably expressing hERG; higher = less effect of the substance.
As to `Cc1c(O)ccc2cc(S(=O)(=O)c3ccccc3)c(=O)oc12`, the “hERG current change (%, negative = inhibition) at 10uM” value is given as 13.8%.

As to `NS(=O)(=O)c1ccc(CCNC(=O)Nc2ccc(Cl)c(Cl)c2)cc1`, the “hERG current change (%, negative = inhibition) at 10uM” value is reported as 15.3%. On to `Cc1ccc(OCC(O)CN2CCN(c3ccccc3)CC2)cc1` (stereo not drawn), for which the “hERG current change (%, negative = inhibition) at 10uM” value is on record as -38.6%. For `CCOC(=O)C1=C(COC(=O)COc2ccc(Br)cc2)NC(=O)NC1C` (stereo not drawn), the “hERG current change (%, negative = inhibition) at 10uM” value is on record as 2.16%.

With `COc1cccc(C(=O)NCC2CCCN(C(=O)c3ccc(C=O)cc3)C2)c1OC` (stereo not drawn), the “hERG current change (%, negative = inhibition) at 10uM” value is 0.357%.

Regarding `COC(=O)C1=C(c2ccc(F)cc2OCc2ccccc2)C[C@@H]2CC[C@H]1N2C(=O)NCC1CC1`, the “hERG current change (%, negative = inhibition) at 10uM” value is recorded as -51.5%. Consider `O=Cc1cc([N+](=O)[O-])ccc1N1CCOCC1`, for which the “hERG current change (%, negative = inhibition) at 10uM” value is -19.3%.

For the compound `c1ccc(C2(CNc3ccccn3)CCCC2)cc1`, the “hERG current change (%, negative = inhibition) at 10uM” value is given as -70.3%. Regarding `Nc1nonc1-n1nnc(C(=O)N/N=C/c2cccc(Cl)c2)c1CSc1ccc(Cl)cc1`, the “hERG current change (%, negative = inhibition) at 10uM” value was 23.9%. `COc1ccc(NC(=S)N2CCC(C(=O)c3ccc(OC)cc3)CC2)cc1`: the “hERG current change (%, negative = inhibition) at 10uM” value is on record as -45.4%. For `CN(C)CCCNC(=O)CC(c1ccc(F)cc1)c1ccco1` (stereo not drawn), the “hERG current change (%, negative = inhibition) at 10uM” value is recorded as -37.3%.

Consider `Cc1onc(C(=O)N2CCN(Cc3ccccc3)CC2)c1[N+](=O)[O-]`, for which the “hERG current change (%, negative = inhibition) at 10uM” value is reported as -10.7%.

Consider `CC(C)(C)n1nnnc1C(c1ccc(F)cc1)N1CCN(Cc2ccc3c(c2)OCO3)CC1` (stereo not drawn), for which the “hERG current change (%, negative = inhibition) at 10uM” value was determined as -37.8%. Turning to `C=CCNC(=O)c1ccc(N(C)S(=O)(=O)c2ccc(OC)cc2)cc1`, the “hERG current change (%, negative = inhibition) at 10uM” value is -57.4%. Take `Cc1ccc(Cl)c2sc(N3CCN(C(=O)c4ccco4)CC3)nc12`: the “hERG current change (%, negative = inhibition) at 10uM” value was found to be -10.3%. Consider `O=C(Nc1ccccc1N1CCCC1)c1cccc(F)c1`, for which the “hERG current change (%, negative = inhibition) at 10uM” value is given as 6.24%. With `COc1ccc(NC(=S)N2CCC(C(=O)c3ccc(C)cc3)CC2)cc1`, the “hERG current change (%, negative = inhibition) at 10uM” value is given as -21.9%. Consider `Cc1ccc(S(=O)(=O)Nc2nc(CN3CCOCC3)nc3sc(C)c(C)c23)cc1`, for which the “hERG current change (%, negative = inhibition) at 10uM” value came out at -43%. Take `Cc1cc(C)n(-c2ccc(F)cc2CN2CCN(Cc3ccccc3)C(CCO)C2)n1` (stereo not drawn): the “hERG current change (%, negative = inhibition) at 10uM” value is recorded as -37.2%. With `O=C(NCc1ccco1)C1CCN(S(=O)(=O)N2CCOCC2)CC1`, the “hERG current change (%, negative = inhibition) at 10uM” value stood at -13.1%.

In the case of `Cc1cc(C(=O)OCC(=O)N2CCN(C(=O)c3ccco3)CC2)c(C)n1-c1ccc(F)cc1`, the “hERG current change (%, negative = inhibition) at 10uM” value is -66.4%.

As to `CN(C(=S)Nc1ccc(SC(F)F)cc1)C(c1ccccc1)c1ccccc1`, the “hERG current change (%, negative = inhibition) at 10uM” value turned out to be -0.128%. As for `CN1C2CCC1CC(OC(c1ccccc1)c1ccccc1N)C2` (stereo not drawn), the figure is -68.5%; as for `C=CCn1cc(C(=O)NCc2ccco2)c(=O)c2cc(S(=O)(=O)N3CCCCCC3)ccc21`, -36.4%. In the case of `C=C1c2ccccc2NC(=S)N1Cc1ccc2c(c1)OCO2`, the “hERG current change (%, negative = inhibition) at 10uM” value is listed as 27.5%. For `CC(C)C(NS(=O)(=O)c1ccc2c(c1)oc(=O)n2C)C(=O)N1CCN(C2CCCCC2)CC1` (stereo not drawn), the “hERG current change (%, negative = inhibition) at 10uM” value is 2.88%. With `Cc1coc2cc3oc(=O)c(CCC(=O)N4CCC(C(=O)O)(c5ccccc5)CC4)c(C)c3cc12`, the “hERG current change (%, negative = inhibition) at 10uM” value is given as 0.933%.

For `CC1CCN(CC(O)COC2CC(C)CCC2C(C)C)CC1.Cl` (stereo not drawn), the “hERG current change (%, negative = inhibition) at 10uM” value is -70.4%. With `CCOc1ccc(C(=O)CN2CCN(S(=O)(=O)c3ccc(Cl)cc3)CC2)cc1`, the “hERG current change (%, negative = inhibition) at 10uM” value was -40.2%. For `OC(COc1ccc2cc(Br)ccc2c1)CN1CCCC1` (stereo not drawn), the “hERG current change (%, negative = inhibition) at 10uM” value is reported as -70.2%. With `c1ccc(CN2CCC(Nc3nc(-c4ccccc4)nc4ccccc34)CC2)cc1`, the “hERG current change (%, negative = inhibition) at 10uM” value is -20.5%.

As to `Cc1ccc2c(c1)N(C(=O)CCC(=O)N1CCN(c3cccc(C)c3C)CC1)CCO2`, the “hERG current change (%, negative = inhibition) at 10uM” value was -18.7%. With `Cc1cc(=O)[nH]c(N2CCN(C(=O)c3ccco3)CC2)n1` the figure was 14%; with `COc1ccc2[nH]c(C)c(CCNCc3cn(C)c4ccccc34)c2c1.O=C(O)C(=O)O`, -27.8%. Take `Cc1c(C(=O)N/N=C/c2ccc(-c3ccccc3[N+](=O)[O-])o2)sc(N)c1C#N`: the “hERG current change (%, negative = inhibition) at 10uM” value amounted to 12.1%. `O=C(N/N=C/c1ccccc1)c1ccc(N2CCCC2=O)cc1`: the “hERG current change (%, negative = inhibition) at 10uM” value is on record as 5.87%. For the compound `O=C(CSc1nc2ccccc2c(=O)n1CC1CCCO1)Nc1ccccc1Cl` (stereo not drawn), the “hERG current change (%, negative = inhibition) at 10uM” value was -22.1%. As for `O=C(/C(=C/c1ccccc1Cl)c1ccccc1)N1CCOCC1`, the figure is -3.84%. In the case of `COc1ccc(OC)c(CNC(=O)CCn2c(=O)c3cccn3c3ccc(F)cc32)c1`, the “hERG current change (%, negative = inhibition) at 10uM” value is -62.2%.

Consider `CC1N=C2c3ccccc3N=C(SCc3cc(=O)n4cc(Cl)ccc4n3)N2C1=O` (stereo not drawn), for which the “hERG current change (%, negative = inhibition) at 10uM” value is given as -63.6%. For `CSc1ccc(/C=N/Nc2ccc(Cl)c(C(=O)O)c2)cc1`, the “hERG current change (%, negative = inhibition) at 10uM” value turned out to be 6.73%. Take `CN(Cc1ccccc1)C(=S)Nc1ccc(OC(F)F)cc1`: the “hERG current change (%, negative = inhibition) at 10uM” value is listed as -21.2%. With `Cc1cc2oc(=O)cc(CN3CCOCC3)c2cc1O` the figure was -22.6%; with `O=C(C(=O)N1CCCc2ccccc21)c1c[nH]c2ccccc12`, 4.5%. Take `CCCCN(CCO)CCCC`: the “hERG current change (%, negative = inhibition) at 10uM” value came out at 14%. With `CCN(CC)CCN(CC(=O)N(C1CCCCC1)C1CCCCC1)C(=O)c1cccnc1.Cl.O`, the “hERG current change (%, negative = inhibition) at 10uM” value is -71.9%. With `O=C(Cc1ccccc1)Nc1cccc(S(=O)(=O)N2CCCCCC2)c1` the figure was -49.1%; with `CC(C)CNS(=O)(=O)c1cc(C(=O)OCC(=O)N(C)C2CCS(=O)(=O)C2)c(Cl)cc1Cl` (stereo not drawn), -13%. Consider `CC(C(=O)NCc1cccnc1)N1C(=O)c2ccccc2C1=O` (stereo not drawn), for which the “hERG current change (%, negative = inhibition) at 10uM” value was 17.4%. As for `CCCOc1ccc(C(=O)Nc2cccnc2)cc1`, the “hERG current change (%, negative = inhibition) at 10uM” value is given as 3.01%. Take `Cc1ccc(Cl)cc1NC(=S)N(CCN(C)C)Cc1cccs1`: the “hERG current change (%, negative = inhibition) at 10uM” value turned out to be -0.292%.

Turning to `CN(C)S(=O)(=O)c1ccc(NC(=O)Cn2ccsc2=N)cc1`, the “hERG current change (%, negative = inhibition) at 10uM” value is 13.7%. With `S=c1[nH]nc(-c2ccc3ccccc3n2)n1-c1ccc2c(c1)OCCO2`, the “hERG current change (%, negative = inhibition) at 10uM” value was 17.7%.

Regarding `O=[N+]([O-])C(=C1Nc2ccccc2N1)/C(Cl)=C(/Cl)Br`, the “hERG current change (%, negative = inhibition) at 10uM” value is recorded as 19.8%.

For the compound `CN1CCN(c2ccc([N+](=O)[O-])cc2NC(=O)c2cccs2)CC1`, the “hERG current change (%, negative = inhibition) at 10uM” value is given as -55.2%.

Turning to `Cc1nc2cc(NCc3ccc(Cl)cc3)ccc2n1C`, the “hERG current change (%, negative = inhibition) at 10uM” value was -70.6%. As for `CCCCn1c(=O)[nH]c(=O)c2c1nc(-c1ccc(-c3ccc(F)cc3)o1)n2C`, the figure is -55%.
